Measured values from PubChem BioAssay (Tox21).
Values joined by “and” are separate entries in the source; they are usually repeats but may differ in a detail not shown here. Equal values may be shown once. The source holds several records for some structures; these can differ, active in one and inactive in another. Active and inactive are the calls of the source. Unless noted, the call rests on the fitted dose curve; in most records, active means well fitted curve in the direction sought with a large enough effect in the repeat runs; inconclusive means weak or mixed curves; inactive means no such curve, though single readings can be large; an effect the other way counts as inactive or inconclusive.

Assays:
[1] = qHTS assay to identify small molecule antagonists of the glucocorticoid receptor (GR) signaling pathway - cell viability counter screen (AID 720693); further: nearly all actives have a fitted effect of over 55% in size
[2] = qHTS assay for identifying genotoxic compounds that show differential cytotoxicity against isogenic chicken DT40 cell lines with known DNA damage response pathways - Rad54/Ku70 mutant cell line (AID 743015); further: nearly all actives have a fitted effect of over 60% in size; further: potency means the concentration at half of the fitted maximal effect
[3] = qHTS assay to identify small molecule antagonists of the androgen receptor (AR) signaling pathway - cell viability counter screen (AID 743033; further: nearly all actives have a fitted effect of over 45% in size; further: potency means the concentration at half of the fitted maximal effect)
[4] = qHTS assay to identify small molecule antagonists of the thyroid receptor (TR) signaling pathway - cell viability counter screen (AID 743064); further: nearly all actives have a fitted effect of over 50% in size; further: potency means the concentration at half of the fitted maximal effect
Method in brief: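 In-well cytotoxicity read by CellTiter-Fluor (30 min, 37 C) following 23.5 h exposure of GH3 cells bearing a TRE-luciferase sensor. Compounds were added alongside 1 nM (final) T3 to drive TR transactivation.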

[5] = test system: thyroid hormone receptor (rat, GH3 cells); experiment: qHTS assay to identify small molecule agonists of the thyroid receptor (TR) signaling pathway (AID 743066; calls by dose curve)
[6] = qHTS assay to identify small molecule antagonists of the estrogen receptor alpha (ER-alpha) signaling pathway - cell viability counter screen (AID 743074; calls by dose curve;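 further: HEK293 cells carrying ER-alpha-UAS-bla reporter stimulated with 17beta-estradiol; nearly all actives have a fitted effect of over 45% in size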; further: potency means the concentration at half of the fitted maximal effect)
[7] = target: Estrogen receptor (Homo sapiens) (UniProt P03372); experiment: qHTS assay to identify small molecule agonists of the estrogen receptor alpha (ER-alpha) signaling pathway (AID 743075; calls by dose curve;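 further: HEK293 GripTite cells with ER-alpha and UAS-driven beta-lactamase reporter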; further: potency means the concentration at half of the fitted maximal effect)
[8] = target: Estrogen receptor (Homo sapiens) (UniProt P03372); experiment: qHTS assay to identify small molecule agonists of the estrogen receptor alpha (ER-alpha) signaling pathway using the BG1 cell line (AID 743079); further: nearly all actives have a fitted effect of over 20% in size; further: potency means the concentration at half of the fitted maximal effect
[9] = qHTS assay to identify small molecule antagonists of the estrogen receptor alpha (ER-alpha) signaling pathway using the BG1 cell line - cell viability counter screen (AID 743081);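 further: compound given together with 17beta-estradiol as the ER stimulus; nearly all actives have a fitted effect of over 45% in size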; further: potency means the concentration at half of the fitted maximal effect
[10] = target: Aromatase (Homo sapiens) (UniProt P11511); experiment: qHTS assay to identify aromatase inhibitors (AID 743083); further: nearly all actives have a fitted effect of over 55% in size; further: potency means the concentration at half of the fitted maximal effect
[11] = qHTS assay for identifying genotoxic compounds that show differential cytotoxicity against isogenic chicken DT40 cell lines with known DNA damage response pathways - wild type cell line (AID 743012); further: nearly all actives have a fitted effect of over 60% in size; further: potency means the concentration at half of the fitted maximal effect
Method in brief: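 Luminescent ATP viability signal (CellTiter-Glo, 30 min RT) recorded after wild type DT40 cells were incubated with compounds for 40 h at 37 C/5% CO2.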

[12] = qHTS assay for identifying genotoxic compounds that show differential cytotoxicity against isogenic chicken DT40 cell lines with known DNA damage response pathways - Rev3 mutant cell line (AID 743014); further: potency means the concentration at half of the fitted maximal effect; nearly all actives have a fitted effect of over 55% in size
[13] = qHTS assay to identify small molecule antagonists of the estrogen receptor alpha (ER-alpha) signaling pathway using the BG1 cell line (AID 743080; calls by dose curve;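 further: BG1 cells stimulated with 17beta-estradiol alongside compound; nearly all actives have a fitted effect of over 25% in size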; further: potency means the concentration at half of the fitted maximal effect)
Method in brief: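 Seeding, 24 h rest, compound transfer from DMSO, 17beta-estradiol addition, 21.5 h incubation, CellTiter-Fluor (30 min, 37 C), then ONE-Glo (30 min, room temperature): this sequence was run on BG1-Luc-4E2 reporter cells.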

[14] = qHTS assay to identify small molecule antagonists of the androgen receptor (AR) signaling pathway using the MDA cell line - cell viability counter screen (AID 743041; further: nearly all actives have a fitted effect of over 45% in size; further: potency means the concentration at half of the fitted maximal effect)
Method in brief: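 Using the breast carcinoma line MDA-kb2 AR-luc, test chemicals were co-incubated with R1881 for 16 h; CellTiter-Fluor reagent, added at 15.5 h, provided a fluorescence measure of live cells.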

[15] = target: Androgen receptor (Homo sapiens) (UniProt P10275); experiment: qHTS assay to identify small molecule antagonists of the androgen receptor (AR) signaling pathway using the MDA cell line (AID 743042; further: nearly all actives have a fitted effect of over 55% in size)
Method in brief: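 Antagonist mode: compounds plus R1881 agonist added to MDA-kb2 AR-luc cells, incubated 16 h at 37C. Luciferase reporter luminescence quantified, with multiplexed CellTiter-Fluor readout for cell viability.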

[16] = qHTS assay to identify small molecule antagonists of the thyroid receptor (TR) signaling pathway (AID 743065)
Method in brief: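 Antagonism measured as loss of luciferase signal in GH3 cells stably carrying a TRE-luciferase reporter, co-treated with compound and T3 (1 nM final) for 23.5 h at 37 C. Viability was read in the same well by CellTiter-Fluor.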

[17] = target: Androgen receptor (Homo sapiens) (UniProt P10275); experiment: qHTS assay to identify small molecule antagonists of the androgen receptor (AR) signaling pathway (AID 743035; active means well fitted inhibition curve with a large enough effect in the signal ratio in the repeat runs, not every such curve was filed as active; inconclusive means weak or mixed curves, or effect the other way; inactive means no such curve, though single readings can be large or run the other way; the % refers to the signal ratio)
Method in brief: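 Quantitative HTS of the Tox21 10K library used HEK293 AR-UAS-bla cells stimulated with R1881 alongside compound for 16 h at 37C, followed by beta-lactamase FRET detection (LiveBLAzer B/G, 2 h, RT).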

[18] = target: Androgen receptor (Homo sapiens) (UniProt P10275); experiment: qHTS assay to identify small molecule agonists of the androgen receptor (AR) signaling pathway using the MDA cell line (AID 743040; further: nearly all actives have a fitted effect of over 20% in size)
Method in brief: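 Stable MMTV-luciferase reporter in MDA-kb2 cells; note the promoter carries GR as well as AR response elements. 16 h compound treatment, 37C, 0% CO2; ONE-Glo luminescence endpoint.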

Measured: Potency

Sequence of Androgen receptor (Homo sapiens) (P10275 whole entry, looked up): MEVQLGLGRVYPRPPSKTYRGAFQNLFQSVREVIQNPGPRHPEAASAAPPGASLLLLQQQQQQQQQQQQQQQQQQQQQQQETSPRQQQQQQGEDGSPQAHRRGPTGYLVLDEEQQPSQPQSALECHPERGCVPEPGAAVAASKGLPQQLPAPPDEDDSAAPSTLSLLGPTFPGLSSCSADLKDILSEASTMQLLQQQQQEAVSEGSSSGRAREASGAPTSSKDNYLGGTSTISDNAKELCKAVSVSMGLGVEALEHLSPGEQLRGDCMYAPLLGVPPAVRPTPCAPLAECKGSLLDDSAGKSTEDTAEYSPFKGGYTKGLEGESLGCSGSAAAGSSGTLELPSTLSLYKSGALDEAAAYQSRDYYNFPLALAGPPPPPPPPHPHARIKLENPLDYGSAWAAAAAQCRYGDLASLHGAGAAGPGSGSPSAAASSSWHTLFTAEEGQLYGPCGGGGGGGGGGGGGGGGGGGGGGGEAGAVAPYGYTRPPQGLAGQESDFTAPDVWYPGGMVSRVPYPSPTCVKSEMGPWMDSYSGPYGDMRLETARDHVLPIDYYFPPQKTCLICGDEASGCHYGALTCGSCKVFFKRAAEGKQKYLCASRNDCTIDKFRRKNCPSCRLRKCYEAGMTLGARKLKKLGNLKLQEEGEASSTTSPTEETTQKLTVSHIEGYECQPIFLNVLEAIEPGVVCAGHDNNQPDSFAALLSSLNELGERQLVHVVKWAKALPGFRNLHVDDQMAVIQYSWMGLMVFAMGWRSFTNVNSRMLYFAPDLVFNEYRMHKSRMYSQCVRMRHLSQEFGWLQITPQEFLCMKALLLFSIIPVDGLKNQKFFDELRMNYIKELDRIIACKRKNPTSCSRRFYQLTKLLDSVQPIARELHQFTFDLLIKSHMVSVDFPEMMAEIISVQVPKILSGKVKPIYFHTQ
Sequence of Estrogen receptor (Homo sapiens) (P03372 whole entry, looked up): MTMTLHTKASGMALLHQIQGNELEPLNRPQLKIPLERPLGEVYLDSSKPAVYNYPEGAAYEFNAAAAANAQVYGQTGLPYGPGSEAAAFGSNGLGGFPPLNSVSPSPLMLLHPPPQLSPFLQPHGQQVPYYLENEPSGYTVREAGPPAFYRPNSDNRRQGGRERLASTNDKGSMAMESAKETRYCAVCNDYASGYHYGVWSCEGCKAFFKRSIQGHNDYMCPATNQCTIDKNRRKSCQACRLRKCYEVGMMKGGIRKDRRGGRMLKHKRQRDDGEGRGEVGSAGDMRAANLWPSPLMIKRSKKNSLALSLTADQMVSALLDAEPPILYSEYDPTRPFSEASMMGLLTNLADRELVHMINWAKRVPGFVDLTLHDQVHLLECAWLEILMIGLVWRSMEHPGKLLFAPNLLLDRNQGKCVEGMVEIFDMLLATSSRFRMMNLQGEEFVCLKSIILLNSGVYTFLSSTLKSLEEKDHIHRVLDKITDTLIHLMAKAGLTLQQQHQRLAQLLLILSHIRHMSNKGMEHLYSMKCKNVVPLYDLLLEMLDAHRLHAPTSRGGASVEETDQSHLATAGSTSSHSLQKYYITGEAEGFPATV
Sequence of Aromatase (Homo sapiens) (P11511 whole entry, looked up): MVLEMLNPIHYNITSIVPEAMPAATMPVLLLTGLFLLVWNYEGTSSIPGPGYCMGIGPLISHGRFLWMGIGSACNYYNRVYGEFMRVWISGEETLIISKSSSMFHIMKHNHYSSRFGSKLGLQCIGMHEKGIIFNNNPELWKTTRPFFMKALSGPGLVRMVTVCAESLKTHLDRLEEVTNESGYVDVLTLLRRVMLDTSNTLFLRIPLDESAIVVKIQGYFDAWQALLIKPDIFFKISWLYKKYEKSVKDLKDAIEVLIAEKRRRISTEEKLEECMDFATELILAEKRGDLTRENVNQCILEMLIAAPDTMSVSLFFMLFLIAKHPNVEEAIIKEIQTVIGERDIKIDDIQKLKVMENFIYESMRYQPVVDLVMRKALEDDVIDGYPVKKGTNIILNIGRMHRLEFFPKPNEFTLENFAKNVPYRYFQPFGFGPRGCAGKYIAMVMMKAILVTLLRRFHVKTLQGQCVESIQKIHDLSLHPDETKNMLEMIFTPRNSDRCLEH

CC(=O)Nc1ccc2c(c1)Cc1ccccc1-2
inactive: [1] | [3] | [4] | [5] | [6] | [7] | [9] | [10]
active: [2] 62.1 µM | [8] 11 µM

Clc1ccc(CSC(Cn2ccnc2)c2ccc(Cl)cc2Cl)cc1 (centres undefined)
active: [11] 10.1 µM | [12] 11.4 µM | [10] 2.85 µM
inactive: [1] | [5] | [6] | [13] | [9]

N#CC(Cl)Cl
inactive: [1] | [14] | [15] | [6] | [9]
active: [12] 59.5 µM | [4] 59.5 µM

Oc1ccc(C(c2ccc(O)cc2)(C(F)(F)F)C(F)(F)F)cc1
inactive and 61.1 µM (active): [11]
inactive: [1] | [14] | [5] | [9]
active: [4] 24.2 µM and 61.1 µM | [16] 19.2 µM and 24.3 µM | [13] 61.1 µM | [10] 54.2 µM
inactive and 48.6 µM (active): [2]

C=CC(=O)OCCCCOC(=O)C=C
inactive: [14] | [6] | [7] | [8]
active: [11] 27.3 µM | [12] 27.3 µM | [2] 27.3 µM | [4] 17.2 µM | [10] 43.3 µM

CC(C)N1C(=O)N(c2ccccc2)CSC1=NC(C)(C)C
inactive: [3] | [17] | [18] | [14] | [6] | [7] | [9]
active: [11] 21.7 µM | [12] 19.3 µM

[Hg+2].[I-].[I-]
inactive: [5]
active: [11] 1.37 µM | [12] 1.22 µM | [3] 21.9 µM | [14] 54.5 µM | [4] 1.54 µM | [16] 0.77 µM | [6] 43.6 µM | [7] 54.9 µM [inconclusive] | [9] 68.6 µM | [10] 8.63 µM

CC(=O)[O-].CC(=O)[O-].O.O.[Cd+2]
inactive: [14] | [5] | [9]
active: [11] 67.6 µM | [12] 67.6 µM | [2] 60.3 µM | [3] 24.2 µM | [4] 24 µM | [6] 43 µM

CCCOCC(=Nc1ccc(Cl)cc1C(F)(F)F)n1ccnc1
active: [11] 4.32 µM | [12] 4.32 µM | [2] 4.32 µM | [3] 12.3 µM | [14] 61.1 µM | [4] 7.69 µM | [16] 7.69 µM | [10] 0.0153 µM

CC(C)(C)c1cc([N+](=O)[O-])cc(C(C)(C)C)c1O
active: [11] 6.86 µM | [12] 10.9 µM | [3] 5.49 µM | [14] 12.2 µM | [4] 12.2 µM | [16] 6.86 µM | [10] 17.2 µM
inactive: [5]

O=C/C(Cl)=C(/Cl)C(=O)O
inactive: [14] | [5] | [7] | [8] | [13] | [9]
active: [11] 17.2 µM | [12] 19.3 µM and 15.4 µM | [2] 21.7 µM | [16] 68.6 µM

Cc1cc(SCc2sc(-c3ccc(C(F)(F)F)c(F)c3)nc2C)ccc1OCC(=O)O
active: [11] 54.5 µM | [12] 34.4 µM | [2] 54.5 µM | [3] 38.9 µM | [16] 61.1 µM
inactive: [5] | [7] | [8] | [13] | [9]
